Activity calls are given as the source filed them. Rule for the calls: active = hit-call score of the fitted dose curve at least 0.9, where 1 is the maximum; inactive = score below 0.9.
Tests used:
Conditions in all cases: mRNA level, 48 h; actives raise or lower the signal
[1] = read-out: 3-Hydroxy-3-Methylglutaryl-CoA Synthase 2 (HMGCS2), HMGCS2 (gene 3158); assay: LTEA_HepaRG_HMGCS2: Life Technologies and Expression Analysis (LTEA) Assay for 3-Hydroxy-3-Methylglutaryl-CoA Synthase 2 (HMGCS2) using HepaRG (AID 2283504)
In short: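 qRT-PCR read-out of HMGCS2 transcript, normalised to three housekeeping genes, in HepaRG cells after 48 h chemical exposure. Eight-point curves from 100 uM, half-log dilutions, 0.5% DMSO vehicle; gain or loss fitted relative to DMSO baseline.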

[2] = read-out: HGF (gene 3082); assay: LTEA_HepaRG_HGF: Life Technologies and Expression Analysis (LTEA) Assay for Hepatocyte Growth Facto (HGF) using HepaRG (AID 2283505)
In short: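 HepaRG, 48 h dosing, 8-pt half-log series from 100 uM in 0.5% DMSO, duplicates. Readout: TaqMan qRT-PCR of HGF mRNA, housekeeping-normalized; bidirectional curve fit vs DMSO baseline.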

[3] = read-out: Intercellular Adhesion Molecule 1 (ICAM1), ICAM1 (gene 3383); assay: LTEA_HepaRG_ICAM1: Life Technologies and Expression Analysis (LTEA) Assay for Intercellular Adhesion Molecule 1 (ICAM1) using HepaRG (AID 2283507)
In short: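 HepaRG, 48 h exposure, 8-pt half-log series from 100 uM, 0.5% DMSO vehicle, duplicates. Readout: TaqMan qRT-PCR mRNA, housekeeping-normalized (ACTB/GAPDH/POLR2A). Bidirectional curve fit vs DMSO baseline.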

[4] = read-out: Insulin-like growth factor-binding protein 1 (IGFBP1), IGFBP1 (gene 3484); assay: LTEA_HepaRG_IGFBP1: Life Technologies and Expression Analysis (LTEA) Assay for Insulin-like growth factor-binding protein 1 (IGFBP1) using HepaRG (AID 2283508)
In short: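 qRT-PCR mRNA read-out (TaqMan, Fluidigm array), normalised to three housekeeping genes; HepaRG cells, 48 h exposure, 8-pt half-log series from 100 uM, 0.5% DMSO vehicle; bidirectional curve fit vs DMSO baseline.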

[5] = read-out: Interleukin 6 (IL6), IL6 (gene 3569); assay: LTEA_HepaRG_IL6: Life Technologies and Expression Analysis (LTEA) Assay for Interleukin 6 (IL6) using HepaRG (AID 2283509)
In short: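 qRT-PCR read-out of IL6 transcript, normalized to three housekeeping genes, after 48 h chemical exposure of HepaRG cells; 8-point half-log series, top 100 uM, 0.5% DMSO vehicle. Bidirectional curve fitting against DMSO baseline.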

[6] = read-out: Interleukin 6 Receptor (IL6R), IL6R (gene 3570); assay: LTEA_HepaRG_IL6R: Life Technologies and Expression Analysis (LTEA) Assay for Interleukin 6 Receptor (IL6R) using HepaRG (AID 2283510)
In short: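 HepaRG, 48 h exposure, 8-pt half-log series, top 100 uM, 0.5% DMSO vehicle, duplicates. Read-out: TaqMan qRT-PCR of IL6R transcript, housekeeping-gene normalized. Gain or loss fitted relative to DMSO baseline.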

[7] = read-out: Potassium channel subfamily K member 1 (KCNK1), KCNK1 (gene 3775); assay: LTEA_HepaRG_KCNK1: Life Technologies and Expression Analysis (LTEA) Assay for Potassium channel subfamily K member 1 (KCNK1) using HepaRG (AID 2283511)
In short: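 HepaRG, 48 h exposure, 8-pt half-log series top 100 uM, 0.5% DMSO vehicle, duplicates. Readout: KCNK1 transcript by qRT-PCR (Fluidigm array), housekeeping-normalized; bidirectional curve fit relative to DMSO baseline.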

[8] = read-out: Keratin 19 (KRT19), KRT19 (gene 3880); assay: LTEA_HepaRG_KRT19: Life Technologies and Expression Analysis (LTEA) Assay for Keratin 19 (KRT19) using HepaRG (AID 2283512)
In short: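 HepaRG, 48 h chemical exposure, 8-pt half-log CRC from 100 uM, 0.5% DMSO vehicle, duplicates. Readout: TaqMan qRT-PCR of KRT19 mRNA, housekeeping-normalized (ACTB/GAPDH/POLR2A). Bidirectional fit vs DMSO baseline.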

[9] = read-out: JUN Transcription Factor, JUN (gene 3725); assay: LTEA_HepaRG_JUN: Life Technologies and Expression Analysis (LTEA) Assay for JUN Transcription Factor using HepaRG (AID 2283513)
In short: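 HepaRG, 48 h exposure, 8-pt half-log series top 100 uM, 0.5% DMSO, duplicate. JUN mRNA by qRT-PCR (Fluidigm), housekeeping-normalized (ACTB/GAPDH/POLR2A); bidirectional curve fit vs DMSO baseline.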

[10] = read-out: Lipase C (LIPC), LIPC (gene 3990); assay: LTEA_HepaRG_LIPC: Life Technologies and Expression Analysis (LTEA) Assay for Lipase C (LIPC) using HepaRG (AID 2283514)
In short: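 HepaRG, 48 h exposure, 8-pt half-log series from 100 uM in 0.5% DMSO, duplicates. Readout: LIPC mRNA by Fluidigm qRT-PCR, housekeeping-normalized (ACTB/GAPDH/POLR2A). Gain or loss fitted bidirectionally against DMSO baseline.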

[11] = read-out: matrix metalloproteinase-10 (MMP10), MMP10 (gene 4319); assay: LTEA_HepaRG_MMP10: Life Technologies and Expression Analysis (LTEA) Assay for matrix metalloproteinase-10 (MMP10) using HepaRG (AID 2283517)
In short: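 Transcript levels come from Fluidigm qRT-PCR normalized to three housekeeping genes, with curves fitted bidirectionally against 0.5% DMSO. Human HepaRG cells were dosed for 48 hours at concentrations up to 100 uM.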

[12] = read-out: MYC, MYC (gene 4609); assay: LTEA_HepaRG_MYC: Life Technologies and Expression Analysis (LTEA) Assay for MYC using HepaRG (AID 2283518)
In short: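 qRT-PCR read-out of MYC transcript (Fluidigm TaqMan, housekeeping-normalized) after 48 h chemical exposure of HepaRG cells; eight concentrations, top 100 uM, half-log steps. Bidirectional curve fitting against 0.5% DMSO vehicle baseline.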

[13] = read-out: matrix metalloproteinase-3 (MMP3), MMP3 (gene 4314); assay: LTEA_HepaRG_MMP3: Life Technologies and Expression Analysis (LTEA) Assay for matrix metalloproteinase-3 (MMP3) using HepaRG (AID 2283519)
In short: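 qRT-PCR read-out of MMP3 mRNA (normalised to three housekeeping genes) in HepaRG liver cells after 48 h chemical exposure; 8-point half-log series, top 100 uM, 0.5% DMSO vehicle. Bidirectional curve fitting against DMSO baseline.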

[14] = read-out: Paternally Expressed 10 (PEG10), PEG10 (gene 23089); assay: LTEA_HepaRG_PEG10: Life Technologies and Expression Analysis (LTEA) Assay for Paternally Expressed 10 (PEG10) using HepaRG (AID 2283520);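 for AC50: PEG10 transcript by qRT-PCR normalised to ACTB GAPDH and POLR2A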
In short: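 qRT-PCR read-out: PEG10 mRNA normalised to three housekeeping genes, fitted bidirectionally against 0.5% DMSO vehicle. HepaRG cells received test chemicals for 48 h in serum-free induction medium, 8 points, top 100 uM, half-log steps.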

[15] = read-out: Nuclear factor NF-kappa-B p105 subunit (Homo sapiens) (UniProt P19838); assay: LTEA_HepaRG_NFKB1: Life Technologies and Expression Analysis (LTEA) Assay for Nuclear Factor Kappa B Subunit 1 (NFKB1) using HepaRG (AID 2283521);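 note: TaqMan qRT-PCR transcript normalised to ACTB GAPDH and POLR2A housekeeping genes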
In short: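 Differentiated human HepaRG cells were exposed for 48 h in serum-free induction medium to eight concentrations (top 100 uM, half-log steps, 0.5% DMSO), in duplicate. NFKB1 mRNA was measured by TaqMan qRT-PCR, normalized to ACTB/GAPDH/POLR2A, and fitted bidirectionally against DMSO.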

[16] = read-out: Protein phosphatase 2A (PPP2R4), PTPA (gene 5524); assay: LTEA_HepaRG_PPP2R4: Life Technologies and Expression Analysis (LTEA) Assay for Protein phosphatase 2A (PPP2R4) using HepaRG (AID 2283522)
In short: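 HepaRG, 48 h exposure, 8-pt half-log series from 100 uM, 0.5% DMSO vehicle, duplicates. Readout: PPP2R4 mRNA, Fluidigm qRT-PCR, housekeeping-normalized. Bidirectional curve fit vs DMSO baseline.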

[17] = read-out: Phosphatase and tensin (PTEN), PTEN (gene 5728); assay: LTEA_HepaRG_PTEN: Life Technologies and Expression Analysis (LTEA) Assay for Phosphatase and tensin (PTEN) using HepaRG (AID 2283523)
In short: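 HepaRG, 48 h exposure, 8-pt half-log series from 100 uM top, 0.5% DMSO vehicle, duplicates. Readout: Fluidigm qRT-PCR of PTEN transcript; housekeeping normalization (ACTB, GAPDH, POLR2A). Gain or loss fitted relative to DMSO baseline.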

[18] = read-out: solute carrier (SLC22A1), SLC22A1 (gene 6580); assay: LTEA_HepaRG_SLC22A1: Life Technologies and Expression Analysis (LTEA) Assay for solute carrier (SLC22A1) using HepaRG (AID 2283524)
In short: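 qRT-PCR readout (TaqMan, Fluidigm arrays) of SLC22A1 transcript, normalized to three housekeeping genes; bidirectional curve fit relative to 0.5% DMSO vehicle. Differentiated human HepaRG cells, 48 h chemical exposure, top concentration 100 uM, half-log steps, eight points.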

[19] = read-out: NAD(P)H dehydrogenase [quinone] 1 (NQO1), NQO1 (gene 1728); assay: LTEA_HepaRG_NQO1: Life Technologies and Expression Analysis (LTEA) Assay for NAD(P)H dehydrogenase [quinone] 1 (NQO1) using HepaRG (AID 2283526)
In short: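 qRT-PCR read-out (Fluidigm TaqMan), normalized to three housekeeping genes, after 48 h chemical exposure of HepaRG cells. Concentrations: eight points, top 100 uM, half-log steps, 0.5% DMSO vehicle. Gain or loss of signal fitted relative to DMSO.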

[20] = read-out: succinate dehydrogenase complex iron sulfur subunit B (SDHB), SDHB (gene 6390); assay: LTEA_HepaRG_SDHB: Life Technologies and Expression Analysis (LTEA) Assay for succinate dehydrogenase complex iron sulfur subunit B (SDHB) using HepaRG (AID 2283528)
In short: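 HepaRG, 48 h exposure, 8-pt half-log series from 100 uM in 0.5% DMSO, duplicates. Readout: SDHB mRNA by Fluidigm qRT-PCR vs housekeeping genes; bidirectional fit relative to DMSO.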

Measured: AC50

Sequence of Nuclear factor NF-kappa-B p105 subunit (Homo sapiens) (P19838 whole entry, looked up): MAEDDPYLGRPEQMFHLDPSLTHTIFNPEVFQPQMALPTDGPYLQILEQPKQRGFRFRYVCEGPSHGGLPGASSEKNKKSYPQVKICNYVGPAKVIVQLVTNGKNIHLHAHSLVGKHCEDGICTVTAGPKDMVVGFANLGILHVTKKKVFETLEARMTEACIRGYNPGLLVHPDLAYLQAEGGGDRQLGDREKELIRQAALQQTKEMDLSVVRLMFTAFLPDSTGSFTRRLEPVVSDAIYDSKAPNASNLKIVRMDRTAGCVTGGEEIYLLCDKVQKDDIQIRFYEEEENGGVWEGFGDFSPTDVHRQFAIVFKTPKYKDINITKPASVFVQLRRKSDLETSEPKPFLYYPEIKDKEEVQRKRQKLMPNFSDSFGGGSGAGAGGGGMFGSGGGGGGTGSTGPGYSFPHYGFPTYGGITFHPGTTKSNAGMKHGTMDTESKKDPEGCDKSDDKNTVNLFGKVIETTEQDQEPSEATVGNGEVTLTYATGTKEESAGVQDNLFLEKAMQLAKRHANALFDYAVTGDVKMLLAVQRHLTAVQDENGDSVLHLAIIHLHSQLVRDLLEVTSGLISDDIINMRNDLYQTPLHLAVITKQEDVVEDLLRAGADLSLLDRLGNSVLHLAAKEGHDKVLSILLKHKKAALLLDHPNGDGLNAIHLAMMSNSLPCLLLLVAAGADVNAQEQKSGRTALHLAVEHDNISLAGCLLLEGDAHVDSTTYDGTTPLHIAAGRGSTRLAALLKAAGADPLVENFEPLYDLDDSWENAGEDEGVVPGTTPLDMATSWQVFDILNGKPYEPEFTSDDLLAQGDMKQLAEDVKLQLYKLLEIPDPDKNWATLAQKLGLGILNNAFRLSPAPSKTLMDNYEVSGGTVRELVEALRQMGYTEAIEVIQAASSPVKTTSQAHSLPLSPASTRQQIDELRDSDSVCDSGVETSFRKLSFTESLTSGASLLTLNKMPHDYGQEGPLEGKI

CC(C)(OO)c1ccccc1
inactive: all assays above

CCC(C)(C)c1ccc(O)c(C(C)(C)CC)c1
inactive: all assays above

O=C1C2(Cl)C3(Cl)C4(Cl)C(Cl)(Cl)C5(Cl)C3(Cl)C1(Cl)C5(Cl)C24Cl (stereo not given)
inactive: [2] | [7] | [10] | [13] | [15] | [17] | [19]
active: [1] 24.2 µM | [3] 91.4 µM | [4] 84 µM | [5] 91.7 µM | [6] 90.8 µM | [8] 93.5 µM | [9] 91.1 µM | [11] 88.8 µM | [12] 24.9 µM | [14] 93.4 µM | [16] 15.8 µM | [18] 19.3 µM | [20] 91.6 µM

NC(=O)O
inactive: all assays above

Source: PubChem BioAssay (EPA / NIEHS)
